CYP2C9 activ: human CYP2C9 activators, primary screen, biochemical, luminescence | 96,000 tested, 1.4% active | Cytochrome P450 2C9 (Homo sapiens), P11712 | activation factor at 5 µM | recombinant CYP2C9, luciferin-H conversion; hits give high values; factor 1 = untreated enzyme, 0 = blocked;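 active = activation factor of 2 or more for CYP2C9 at a 5 µM dose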;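 also: 0 = sulfaphenazole-blocked wells and 1 = vehicle-only wells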
PTK2B oligo ant: antagonists of Pyk2 self-association, primary screen, Q293 cells, FERM NanoBiT luminescence, HTS; hits give low values; 99,000 tested, 0.83% active; Protein-tyrosine kinase 2-beta (Homo sapiens), Q14289; z-score (the deposit names both 25 µM and 10 µM); AID 1347419, 2020;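 active = Z-score of -3 or lower, scaled per plate to the spread of control and sample wells; inactive = z-score above -3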;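 also: negative z-score means lost luminescence so less FERM oligomerization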
CYP2C19 inhib: blockers of cytochrome P450 2C19 activity – biochemical, luminescence, ADME assay, primary screen; P33261; CYP2C19 Supersomes, luciferin-H EGE luminescence, 30 min; inhibition, % at 5 µM; 96,000 tested, 21% active;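 active = CYP2C19 inhibition above a set limit at 5 µM in the primary screen, cut at about 50% in these data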;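 also: plate controls were negative control wells for no effect and 2.5 mM tranylcypromine positive control for full effect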
Cav32 inh: Cav3.2 calcium influx blockers – cell-based, Fluo-4 calcium fluorescence, FDSS, MLSMR library, primary screen; Voltage-dependent T-type calcium channel subunit alpha-1H (Homo sapiens), O95180; Cav3.2-expressing cells; hits give low values; B-score at 10 µM; 100,000 tested, 4% active; AID 449739, 2010;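 active = single-dose well whose peak fluorescence ratio is a statistical outlier from its plate by either plate-standardised score or position-corrected B-score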
CYP2C9 inhib: blockers of cytochrome P450 2C9 activity – biochemical, luminescence, ADME assay, primary screen; CYP2C9 Supersomes, luciferin-H conversion; AID 777, 2007; 96,000 tested, 20% active; inhibition, % at 5 µM;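 active = blocking of liver enzyme CYP2C9 beyond about 50% at 5 µM, limit read from the data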
CYP2C19 act: human CYP2C19 activators, primary screen, biochemical, luminescence; Cytochrome P450 2C19 (Homo sapiens), P33261; recombinant CYP2C19, luciferin-H EGE luminescence; hits give high values; 0 = fully inhibited enzyme, 1 = untreated enzyme; activation factor at 5 µM; 96,000 tested, under 10 active; AID 1025, 2008;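 active = activation factor of at least 2 at 5 µM in the primary screen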;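 also: 0 = wells with 2.5 mM tranylcypromine and 1 = vehicle-only wells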
Numbers without * were called inactive; · = not tested or not shown. Only some compounds are listed: those with a hit (about 27% of all), similar ones and a draw of the others.

SMILES | CYP2C9 activ | PTK2B oligo ant | CYP2C19 inhib | Cav32 inh | CYP2C9 inhib | CYP2C19 act
O=C(NCc1cccnc1)c1ccc(Cl)c(Cl)c1 | 0.9 | -0.42 | 75* | 0.089 | 11 | 0.3
COc1ccc(CCNS(=O)(=O)c2cccc3nsnc23)cc1OC | · | 0.8 | · | 0.93 | · | ·
Cc1cccc(-c2nnc3n2N=C(c2ccccc2Br)CS3)c1 | 0.5 | -1.7 | 85* | -2.7 | 52* | 0.2
Cc1ccccc1-c1nc(CN2CCC(C(=O)NCCC3=CCCCC3)CC2)c(C)o1 | 1.1 | 1.2 | 2 | -7.1* | -14 | 1
Cc1cc(C)c(C#N)c(SCC(=O)N2CCN(Cc3ccccc3)CC2)n1 | 0.7 | 0.64 | 52* | -1 | 30 | 0.5
O=C(CSc1nc2ccccc2c(=O)[nH]1)Nc1ccc(S(=O)(=O)N2CCCC2)cc1 | 0 | 0.02 | 32 | -0.52 | 96* | 0.7
CCN(CC)C(=O)CNC(=O)Cc1ccc(Cl)cc1 | 1.2 | 1.4 | 41 | 0.055 | -21 | 0.6
C/C(NCCN1CCOCC1)=C(\C#N)C(N)=O | · | -0.07 | · | 0.2 | · | ·
COc1cccc(-n2nnnc2SCC(=O)N2CCCc3ccccc32)c1 | 0.8 | 0.36 | 52* | -2 | 19 | 0.5
COc1ccc(C2=Nn3c(nnc3-c3ccco3)SC2)cc1OC | 0.4 | 0.46 | 37 | 0.85 | 57* | 0.6
COc1cccc2c(=O)n(CC(=O)Nc3ccc(F)cc3F)ccc12 | 0.8 | · | 56* | -0.35 | 21 | 0.4
COc1ccc(N2C(C)=CS/C2=C(/C#N)c2nnc(N3CCOCC3)n2-c2ccccc2)cc1 | 0.8 | -0.42 | 17 | 1.3 | 16 | 0.8
O=C(NCCCN1CCOCC1)C(C(=O)c1ccccc1)n1ccccc1=O (centres undefined) | 0.9 | 0.22 | 4 | 1.1 | 6 | 1
Cc1ccccc1C(=O)NCc1nnc(SCC(=O)N2CCN(c3ccccc3)CC2)n1C | 1 | 2.6 | 12 | -0.011 | 1 | 0.9
CC(C)NS(=O)(=O)c1cccc2nsnc12 | 1.1 | 0.23 | -1 | -0.077 | -10 | 1
O=C(/C=C/c1ccc(OCCCF)cc1)NCc1ccc(Cl)cc1 | 0.9 | 1.1 | 34 | · | 10 | 0.7
Cc1nn(-c2ccccc2)c(/N=C/c2ccc(O)cc2)c1-c1ccccc1 | · | -0.44 | · | · | · | ·
CC(C)(C)c1ccc(S(=O)(=O)NCc2ccc(C(=O)N3CCOCC3)cc2)cc1 | 1.4 | 0.16 | 2 | 0.16 | -36 | 1
CCOC(=O)C1=C(CSc2nc(-c3ccncc3)ccc2C#N)OC(N)=C(C#N)C1c1cccnc1 (centres undefined) | 0 | -0.11 | 99* | -5* | 96* | 0
CC(C)(C)c1cc(C(=O)Nc2ccccc2)ccn1 | · | -0.73 | · | -0.054 | · | ·
O=S(=O)(c1ccccc1Cl)N1CCCC1c1nc(-c2ccc(Cl)cc2)no1 (centres undefined) | 1.1 | 1.3 | 28 | 0.09 | -9 | 0.7
CC(C)COCC1CC2(CC(C)C(=O)CC2=O)C(=O)O1 (centres undefined) | 0.8 | 0.16 | 8 | 0.48 | 21 | 0.9
Cc1ccccc1N1CCN(C(=O)c2ccccc2NC(=O)C2CC=CCC2C(=O)O)CC1 (centres undefined) | 0.6 | 0.33 | 16 | 0.089 | 37 | 0.8
COc1ccccc1CCNCc1ccc(OC)c(OCc2ccccc2)c1 | 1.2 | 1.2 | 42 | -4.8* | -17 | 0.6
Cc1ccc2c(c1)[nH]c1c(=O)n(CCC3=CCCCC3)cnc12 | 0.9 | · | 55* | -0.028 | 7 | 0.4
CC1=C(C(=O)Nc2ccccc2Cl)C(c2ccc(N(C)C)cc2)NC(=O)N1 (centres undefined) | 1.1 | 0.8 | -2 | 0.53 | -14 | 1

Compound activity deposited in PubChem BioAssay by several laboratories.
